Measured values published in PubChem BioAssay (NCI).
About 79,000 compounds went through this panel and 15% of them were active in at least one assay; those are over-represented in the sample as a whole. The source made the active and inactive calls. Cut-off read from the data, not from the text of the source: active = growth inhibition above about 70%; inactive = the rest.

Legend:
[1] = NCI Yeast Anticancer Drug Screen. Data for the rad52 strain (AID 147);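 note: 0% = growth of vehicle-treated control cultures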; settings: S. cerevisiae rad52 mutant growth inhibition, stronger effect = higher value
Method in brief: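 Inhibition of yeast growth, referenced to vehicle controls, was the measured output for a strain with defective DNA damage repair.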

[2] = NCI Yeast Anticancer Drug Screen. Data for the wt1 strain (AID 149);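 note: 0% = growth of vehicle-treated wt1 cultures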; settings: S. cerevisiae wt1 strain (SPY 50644) growth inhibition, stronger effect = higher value
Method in brief: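 Using yeast strain wt1, compound-induced growth inhibition was determined against vehicle-treated cultures.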

[3] = NCI Yeast Anticancer Drug Screen. Data for the rad50EPP+ strain (AID 151);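 note: 0% = growth of vehicle-treated control cultures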; settings: S. cerevisiae rad50 mutant strain, stronger effect = higher value
Method in brief: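 Genetically defined yeast (rad50EPP+, DNA damage repair alteration) is grown with compound, and inhibition of growth is expressed relative to vehicle-treated controls.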

[4] = NCI Yeast Anticancer Drug Screen. Data for the mgt1 strain (AID 153); settings: S. cerevisiae mgt1 mutant growth inhibition, stronger effect = higher value
Method in brief: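 In the mgt1 strain, test compounds were added and growth inhibition was determined relative to vehicle-treated controls.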

[5] = NCI Yeast Anticancer Drug Screen. Data for the rad50 strain (AID 155);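 note: 0% = growth of vehicle-only cultures of the same strain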; settings: S. cerevisiae rad50 strain growth inhibition, stronger effect = higher value
Method in brief: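 Relative growth inhibition (compound vs vehicle) was measured in yeast with a defined repair-gene alteration.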

[6] = NCI Yeast Anticancer Drug Screen. Data for the mec2-1 strain (AID 157); settings: S. cerevisiae mec2-1 strain, stronger effect = higher value
Method in brief: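 Each compound was tested on mec2-1 yeast, a strain altered in DNA damage repair or cell cycle control. Growth inhibition is reported relative to vehicle.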

[7] = NCI Yeast Anticancer Drug Screen. Data for the rad14 strain (AID 159);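 note: 0% = growth of vehicle-treated control cultures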; settings: S. cerevisiae rad14 strain growth inhibition, stronger effect = higher value
Method in brief: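 Screen for anticancer potential: a yeast strain altered in DNA damage repair is grown with compound, and reduced growth is quantified against vehicle controls.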

[8] = NCI Yeast Anticancer Drug Screen. Data for the sgs1 mgt1 strain (AID 161);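 note: 0% = growth of cultures given vehicle only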; settings: S. cerevisiae sgs1 mgt1 strain, stronger effect = higher value
Method in brief: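 Read-out: growth inhibition vs vehicle controls. Cells: mutant yeast strain deficient in DNA damage repair.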

[9] = NCI Yeast Anticancer Drug Screen. Data for the CLN2oe strain (AID 163);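 note: 0% = growth of vehicle-only control cultures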; settings: S. cerevisiae CLN2oe strain, stronger effect = higher value
Method in brief: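 First, the altered yeast strain was treated with each compound; second, its growth was measured; finally, inhibition was derived by comparison with vehicle controls.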

[10] = NCI Yeast Anticancer Drug Screen. Data for the cln2 rad14 strain (AID 165);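 note: 0% = growth equal to vehicle treated cultures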; settings: S. cerevisiae cln2 rad14 strain, stronger effect = higher value
Method in brief: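 Test compounds were added to cln2 rad14 yeast cultures; inhibition of growth was then determined by comparison with vehicle treatment.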

[11] = NCI Yeast Anticancer Drug Screen. Data for the bub3 strain (AID 167); settings: S. cerevisiae bub3 mutant strain, stronger effect = higher value
Method in brief: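 Screening used yeast with an engineered genetic alteration affecting cell cycle control. Compound-exposed cultures were compared with vehicle cultures, and reduced growth was taken as inhibition.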

[12] = NCI Yeast Anticancer Drug Screen. Data for the wt2 strain (AID 169);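 note: 0% = growth of vehicle-treated yeast cultures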; settings: S. cerevisiae wt2 strain growth inhibition, stronger effect = higher value
Method in brief: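 The panel's yeast strains carry defined changes in DNA repair or cell cycle genes. Each strain is grown with compound, and growth loss is scored relative to vehicle.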

[13] = NCI Yeast Anticancer Drug Screen. Data for the mlh1 strain (AID 171);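 note: 0% = growth of vehicle-treated control cultures of the same strain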; settings: S. cerevisiae mlh1 strain growth inhibition, stronger effect = higher value
Method in brief: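 Inhibition values reflect reduced yeast growth in the presence of compound, referenced to vehicle controls, using a strain chosen for its alteration in DNA repair or cell cycle control.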

[14] = NCI Yeast Anticancer Drug Screen. Data for the sgs1 strain (AID 173);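 note: 0% = growth of vehicle-only control cultures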; settings: S. cerevisiae sgs1 mutant, stronger effect = higher value
Method in brief: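 Vehicle-treated cultures served as reference for growth inhibition of a yeast strain altered in DNA damage repair or cell cycle control after compound exposure.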

[15] = NCI Yeast Anticancer Drug Screen. Data for the mlh1 rad18 strain (AID 175); settings: S. cerevisiae mlh1 rad18 strain growth inhibition, stronger effect = higher value
Method in brief: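 Inhibition values reflect reduced growth of mutant yeast versus vehicle-treated controls following compound exposure; the mutations affect DNA damage repair.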

[16] = NCI Yeast Anticancer Drug Screen. Data for the rad18 strain (AID 177); settings: S. cerevisiae rad18 mutant growth inhibition, stronger effect = higher value
Method in brief: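 Steps: expose repair-mutant yeast to compound; measure growth; express as inhibition relative to vehicle control.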

[17] = at 5.0 µM (retest, dose inferred, filed as 0.5)
[18] = at 50.0 µM (retest, dose inferred, filed as 5.0)

Measured: growth inhibition

O=C1c2ccccc2N2OC3(N4CCCC4)CCCCC3C12c1ccccc1 (stereo unspecified)
inactive: [1]; at 1.2 µM -4% | [1]; at 3.7 µM 1% | [1]; at 11.0 µM 10% | [1]; at 33.0 µM 17% | [2]; at 1.2 µM 6% | [2]; at 3.7 µM -9% | [2]; at 11.0 µM 16% | [2]; at 33.0 µM 36% | [3]; at 1.2 µM -33% | [3]; at 3.7 µM -38% | [3]; at 11.0 µM -28% | [3]; at 33.0 µM 35% | [4]; at 1.2 µM -18% | [4]; at 3.7 µM -7% | [4]; at 11.0 µM -24% | [4]; at 33.0 µM -13% | [5]; at 1.2 µM 5% | [5]; at 3.7 µM -5% | [5]; [17] -35% | [5]; at 11.0 µM 7% | [5]; at 33.0 µM 19% | [5]; [18] -14% | [6]; at 1.2 µM -19% | [6]; at 3.7 µM -7% | [6]; [17] 1% | [6]; at 11.0 µM -25% | [6]; at 33.0 µM -1% | [6]; [18] 23% | [6]; at 50.0 µM 24.9% | [7]; at 1.2 µM -23% | [7]; at 3.7 µM -20% | [7]; at 11.0 µM -27% | [7]; at 33.0 µM -17% | [8]; [17] -9% | [8]; [18] -18% | [9]; at 1.2 µM -9% | [9]; at 3.7 µM -12% | [9]; at 11.0 µM -10% | [9]; at 33.0 µM 4% | [10]; [17] 16% | [10]; [18] 33% | [10]; at 50.0 µM 1.8% | [11]; at 1.2 µM -19% | [11]; at 3.7 µM -13% | [11]; [17] -6% | [11]; at 11.0 µM -2% | [11]; at 33.0 µM 40% | [12]; at 1.2 µM -18% | [12]; at 3.7 µM -17% | [12]; at 11.0 µM -14% | [12]; at 33.0 µM -8% | [13]; at 1.2 µM -46% | [13]; at 3.7 µM -44% | [13]; at 11.0 µM -41% | [13]; at 33.0 µM -10% | [14]; at 1.2 µM -1% | [14]; at 3.7 µM 5% | [14]; at 11.0 µM 7% | [14]; at 33.0 µM 61% | [15]; [17] -33% | [15]; [18] 35% | [15]; at 50.0 µM 18.8% | [16]; at 1.2 µM -9% | [16]; at 3.7 µM -7% | [16]; at 11.0 µM -7% | [16]; at 33.0 µM 15%
active: [1]; at 100.0 µM 98% | [2]; at 100.0 µM 98% | [3]; at 100.0 µM 99% | [4]; at 100.0 µM 98% | [5]; at 50.0 µM 84.6% | [5]; at 100.0 µM 97% | [6]; at 100.0 µM 98% | [7]; at 100.0 µM 98% | [8]; at 50.0 µM 74.7% | [9]; at 100.0 µM 98% | [11]; [18] 92% | [11]; at 50.0 µM 79.7% | [11]; at 100.0 µM 98% | [12]; at 100.0 µM 88% | [13]; at 100.0 µM 98% | [14]; at 100.0 µM 98% | [16]; at 100.0 µM 98%

O=C(NC(N1CCN(c2cc3c(cc2F)c(=O)c(C(=O)O)cn3C2CC2)CC1)(C(F)(F)F)C(F)(F)F)c1ccccc1
inactive: [1]; at 1.2 µM -2% | [1]; at 3.7 µM 1% | [1]; at 11.0 µM 17% | [2]; at 1.2 µM -2% | [2]; at 3.7 µM -3% | [2]; at 11.0 µM -1% | [2]; at 33.0 µM 8% | [2]; at 100.0 µM 40% | [3]; at 1.2 µM -2% | [3]; at 3.7 µM -1% | [3]; at 11.0 µM 4% | [3]; at 33.0 µM 27% | [3]; at 100.0 µM 40% | [4]; at 1.2 µM -1% | [4]; at 3.7 µM -2% | [4]; at 11.0 µM -2% | [4]; at 33.0 µM 6% | [4]; at 100.0 µM 42% | [5]; at 1.2 µM -1% | [5]; at 3.7 µM 5% | [5]; [17] -1% | [5]; at 11.0 µM 19% | [5]; at 50.0 µM 46.8% | [6]; at 1.2 µM -2% | [6]; at 3.7 µM -3% | [6]; [17] 3% | [6]; at 11.0 µM 0% | [6]; at 33.0 µM 35% | [6]; [18] 35% | [6]; at 50.0 µM -19.2% | [6]; at 100.0 µM 67% | [7]; at 1.2 µM -2% | [7]; at 3.7 µM -1% | [7]; at 11.0 µM 2% | [7]; at 33.0 µM 19% | [7]; at 100.0 µM 44% | [8]; [17] 4% | [8]; [18] 25% | [8]; at 50.0 µM 11.2% | [9]; at 1.2 µM 2% | [9]; at 3.7 µM 0% | [9]; at 11.0 µM 1% | [9]; at 33.0 µM 15% | [9]; at 100.0 µM 58% | [10]; [17] -3% | [10]; [18] 20% | [10]; at 50.0 µM 33.9% | [11]; at 1.2 µM 0% | [11]; at 3.7 µM -1% | [11]; [17] -7% | [11]; at 11.0 µM 1% | [11]; at 33.0 µM 2% | [11]; [18] 6% | [11]; at 50.0 µM -13.9% | [11]; at 100.0 µM 48% | [12]; at 1.2 µM -2% | [12]; at 3.7 µM -2% | [12]; at 11.0 µM -1% | [12]; at 33.0 µM 9% | [12]; at 100.0 µM 34% | [13]; at 1.2 µM -4% | [13]; at 3.7 µM -2% | [13]; at 11.0 µM 0% | [13]; at 33.0 µM 11% | [13]; at 100.0 µM 39% | [14]; at 1.2 µM -3% | [14]; at 3.7 µM -2% | [14]; at 11.0 µM 1% | [14]; at 33.0 µM 29% | [14]; at 100.0 µM 58% | [15]; [17] -5% | [15]; at 50.0 µM -1.3%
active: [1]; at 33.0 µM 90% | [1]; at 100.0 µM 90% | [5]; at 33.0 µM 88% | [5]; [18] 96% | [5]; at 100.0 µM 91% | [15]; [18] 80%
